Screens (PubChem BioAssay)
The entries come from a sample that favours hits as a whole.
RBX1-CUL1 inh: inhibitors of human ROC1-CUL1 ubiquitin ligase activity; in vitro K48 di-Ub FRET, acceptor:donor ratio, 45 min; inhibition, % at 10 µM; 140,000 compounds, 0.6% hits; E3 ubiquitin-protein ligase RBX1 (Homo sapiens) + Cullin-1 (Homo sapiens), P62877+Q13616; in the data active means inhibition above about 25%
Each line names hits and unclear results; the compound was inactive in the other large screens.

CCOC(=O)C1=C(C)OC(=N)C(C(=O)OC(C)C)C12C(=O)Nc1ccc(Br)cc12 (stereo not drawn)	none
NS(=O)(=O)c1ccc(NC(=O)Nc2ccc(Cl)cc2)cc1	none
O=C(O)CNC1c2ccccc2CSc2ccccc21 (stereo not drawn)	none
CCOC1Oc2ccc(OS(C)(=O)=O)cc2C1(C)C (stereo not drawn)	none
O=C1/C(=C/c2cccc(Cl)c2)N2CCC1CC2	none
COc1ccc(-n2cccc2C=C2C(=O)NC(=O)NC2=O)cc1	none
C#CCNC1CCCCC1	none
c1ccc(C2CC3CCC4CC5CCCC5CC2N43)cc1 (stereo not drawn)	none
CCCCC(=O)Nc1ccc(N2CCN(C)CC2)c(Cl)c1	none
Cc1c(Cl)cccc1N1C(=O)/C(=C/c2cc(C)n(-c3ccc(C(=O)O)cc3)c2C)C(=O)NC1=S	RBX1-CUL1 inh 35
COc1ccc(C2=NCc3nnc(C)n3-c3ccc(Cl)cc32)cc1Cl	none
O=C1NC(=S)NC(=O)C1=Cc1ccc(O)c(O)c1	none
O=C1NC(=S)NC(=O)C1=Cc1cn(Cc2ccc(Cl)cc2Cl)c2ccccc12	none
N#CC1C(=N)Oc2c(c(=O)oc3ccccc23)C1c1cccs1 (stereo not drawn)	none
COC(=O)c1ccc(-n2c(C)cc(/C=C3\C(=O)NC(=S)N(c4cccc(Cl)c4Cl)C3=O)c2C)c(C)c1	RBX1-CUL1 inh 31
O=C(C1CCNCC1)C12CN3CN(CN(C3)C1)C2	none
CCCCOC(=O)c1cc(-c2ccc(C=C3C(=O)NC(=O)NC3=O)o2)ccc1Cl	RBX1-CUL1 inh 98
COc1snc(C(Cl)(Cl)Cl)c1Cl	none
O=C1NC(=S)NC(=O)C12C(c1ccccc1)NC(=S)NC2c1ccccc1 (stereo not drawn)	RBX1-CUL1 inh 35
O=C1NC(=S)NC(=O)C1=Cc1c(Cl)cccc1Cl	none
Cc1ccc(OCCn2c(C)c(C=C3C(=O)NC(=S)NC3=O)c3ccccc32)c(C)c1	none
CNC(=O)Oc1c(Br)cc2sc(=O)oc2c1Br	RBX1-CUL1 inh 34
CC(=O)c1cc(CN2CCCC(C(=O)c3ccc4c(c3)OCO4)C2)cs1 (stereo not drawn)	none
CN(C)C(=O)Oc1c(Br)cc(Br)c(OC(=O)N(C)C)c1Br	none
Cc1cc(C=C2C(=O)NC(=S)NC2=O)c(C)n1-c1ccc2c(c1)OCO2	RBX1-CUL1 inh 52
CN1CCC2(CC1)C(C#N)C(=O)NC(=O)C2C#N (stereo not drawn)	none
COc1ccc(C=C2C(=O)NC(=S)NC2=O)cc1OC(=O)c1ccccc1	none
COc1ccc(N2C(=O)/C(=C/c3cccn3-c3cccc(C(=O)O)c3)C(=O)NC2=S)c(OC)c1	RBX1-CUL1 inh 63
COc1cc(OC)c(C2c3c(c4ccccc4oc3=O)OC(=N)C2C#N)cc1OC (stereo not drawn)	none
CCOC(=O)C1C(=N)Oc2c(c(=O)oc3ccccc23)C1c1ccc(OC)cc1 (stereo not drawn)	none
CC1=CC(=C2C(=O)NC(=O)NC2=O)C=C(C)N1c1ccc(C(=O)O)cc1	none
Cc1cc(C=C2C(=O)NC(=S)NC2=O)c(C)n1-c1cccc(C(F)(F)F)c1	RBX1-CUL1 inh 26
CCCC12CN3CC(C)(CN(C1)C3c1ccccn1)C2=O (stereo not drawn)	none
CN=C1CN=C(c2ccccc2F)c2cc(Cl)ccc2N1	none
COc1ccc(CC(=O)Nc2ccc(N3CCC(NC(C)Cc4cccnc4)CC3)cc2)cc1 (stereo not drawn)	none
Cc1nc2ccccc2c(=O)n1-c1ccc2c(c1)OC(F)(F)O2	none
CCOC(=O)c1c(C)n(CCC2CCCC2)c2c1cc(O)c1ccccc12	none
COc1cc(C=C2C(=O)NC(=S)NC2=O)ccc1OCc1ccc(F)cc1	none
CCOc1ccc(C2=C(C=C3C(=O)NC(=O)NC3=O)C(c3ccccc3C)c3ccccc3O2)cc1 (stereo not drawn)	none
O=C(CN1C(=O)CN=C(c2ccccc2)c2cc(Br)ccc21)NNC(=O)c1ccccc1	none
COc1ccc(C(SCc2ccccc2)c2ccc(OC)cc2)cc1	none
CCc1ccc(OCC(=O)N2CCN(CCc3ccncc3)CC2)cc1	none
C=CCN1C(=O)C2(C3=C(CC(C)(C)CC3=O)OC(=N)C2C(=O)OC)c2ccccc21 (stereo not drawn)	none
O=C1NC(=S)N(c2ccccc2)C(=O)/C1=C\c1ccc(OCc2ccccc2)c(C(=O)O)c1	none
COC(=O)C1C(=N)Oc2c(c(=O)oc3ccccc23)C1c1ccc(C(F)(F)F)cc1 (stereo not drawn)	none
COc1cccc(-n2c(/C=C/c3cccc(C)c3)nc3ccccc3c2=O)c1	none
CCn1cc(C(=O)O)c(=O)c2cc(F)c(N3CCNCC3)c(F)c21	none
Cc1cc(/C=C2\C(=O)NC(=S)N(c3cccc(Cl)c3Cl)C2=O)c(C)n1-c1cc(C(=O)O)cc(C(=O)O)c1	RBX1-CUL1 inh 96
O=C1/C(=C\c2ccccc2)N2CCC1CC2	none
Cc1[nH]cnc1-c1nnc2n1-c1ccc(Cl)cc1C(c1ccccc1Cl)=NC2	none
CC(C)(C)N1C(=O)NC(=O)/C(=C/c2c(Cl)cccc2Cl)C1=O	RBX1-CUL1 inh 26
CCCCC12CN3CCN(CC(C3)C1=O)C2	none
CC(=O)OC1CCC2C3CC=C4C[C@@](C)(OC(C)=O)CC[C@]4(C)C3CC[C@]12C (stereo partly drawn)	none
CCC(C)N1Cc2ccccc2C1=N (stereo not drawn)	none
Cc1ccc(N2C(=O)/C(=C\c3ccc(-c4cccc(C(=O)O)c4)o3)C(=O)NC2=S)cc1	RBX1-CUL1 inh 90
